# About 79,000 compounds went through this panel and 15% of them were active in at least one assay; those are over-represented in the sample as a whole. A number with no mark means an inactive call. Calls of active or inactive are those of the source. Cut-off read from the data, not from the text of the source: active = growth inhibition above about 70%; inactive = the rest.
# Columns and labels:
# [1] = NCI Yeast Anticancer Drug Screen. Data for the rad50 strain (AID 155);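 note: 0% = growth of vehicle-only cultures of the same strain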; details: S. cerevisiae rad50 strain growth inhibition, hits give high values
# Method in brief: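 Yeast carrying a defined DNA repair defect were exposed to test compounds, and growth was compared with vehicle-treated controls to give percent inhibition.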
# [2] = NCI Yeast Anticancer Drug Screen. Data for the mec2-1 strain (AID 157); details: S. cerevisiae mec2-1 strain, hits give high values
# Method in brief: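 Cells of the genetically defined mec2-1 yeast strain are incubated with test compound. Inhibition of growth is calculated against vehicle-treated controls.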
# [3] = NCI Yeast Anticancer Drug Screen. Data for the sgs1 mgt1 strain (AID 161);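 note: 0% = growth of cultures given vehicle only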; details: S. cerevisiae sgs1 mgt1 strain, hits give high values
# Method in brief: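 Mutant yeast exposed to compound; growth scored against vehicle-only wells.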
# [4] = NCI Yeast Anticancer Drug Screen. Data for the cln2 rad14 strain (AID 165);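 note: 0% = growth equal to vehicle treated cultures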; details: S. cerevisiae cln2 rad14 strain, hits give high values
# Method in brief: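 The screen exposed genetically defined yeast (cln2 rad14) to test compounds and scored growth inhibition relative to vehicle-treated controls.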
# [5] = NCI Yeast Anticancer Drug Screen. Data for the bub3 strain (AID 167); details: S. cerevisiae bub3 mutant strain, hits give high values
# Method in brief: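 Compounds were applied to a genetically altered yeast strain carrying a cell-cycle control defect. Growth inhibition was scored against vehicle-treated controls.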
# [6] = NCI Yeast Anticancer Drug Screen. Data for the mlh1 rad18 strain (AID 175); details: S. cerevisiae mlh1 rad18 strain growth inhibition, hits give high values
# Method in brief: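 Compound-treated yeast growth, normalised to vehicle controls. Strain bears defined DNA repair mutations.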
# [7] = at 5.0 µM (retest, dose inferred, filed as 0.5)
# [8] = at 50.0 µM (retest, dose inferred, filed as 5.0)
Structure (SMILES),"growth inhibition [1, 7]","growth inhibition [1, 8]",growth inhibition ([1]; at 50.0 µM),"growth inhibition [2, 7]","growth inhibition [2, 8]",growth inhibition ([2]; at 50.0 µM),"growth inhibition [3, 7]","growth inhibition [3, 8]",growth inhibition ([3]; at 50.0 µM),"growth inhibition [4, 7]","growth inhibition [4, 8]",growth inhibition ([4]; at 50.0 µM),"growth inhibition [5, 7]","growth inhibition [5, 8]",growth inhibition ([5]; at 50.0 µM),"growth inhibition [6, 7]","growth inhibition [6, 8]",growth inhibition ([6]; at 50.0 µM)
COc1ccc2c(C(=O)c3ccccc3)c3[n+](cc2c1OC)CCc1cc2c(cc1-3)OCO2,-1%,38%,65.7%,-21%,22%,53.6%,-4%,20%,52.1%,-4%,21%,30.1%,-4%,24%,50.3%,-2%,24%,75.5% (active)
NS(=O)(=O)c1ccc(NC(=O)Cc2nc3ccccc3s2)cc1,36%,99% (active),91% (active),40%,99% (active),91% (active),54%,100% (active),93.2% (active),31%,94% (active),90.7% (active),49%,99% (active),92% (active),65%,99% (active),91.2% (active)
CN(C)c1ccc(C(c2ccc(N(C)C)cc2)c2cccc([N+](=O)[O-])c2)cc1,-2%,-3%,-11.2%,-3%,-13%,0.2%,-2%,-1%,-2.45%,-8%,-33%,14.9%,43%,26%,50.1%,-2%,-12%,7.9%
CC(=O)OC1=CC(n2cc(F)c(=O)[nH]c2=O)OC(C)C1=O (stereo not given),23%,58%,69.7%,13%,85% (active),88.4% (active),24%,64%,86.5% (active),19%,4%,37.5%,15%,-13%,62.1%,20%,57%,51.7%
CCN(CC)c1ccc(N=Nc2ccc(-c3nc4ccc[n+](C)c4s3)cc2)cc1,99% (active),99% (active),89.6% (active),99% (active),99% (active),88.8% (active),99% (active),99% (active),88.2% (active),100% (active),100% (active),88.2% (active),99% (active),99% (active),91.1% (active),99% (active),99% (active),88.8% (active)
CC(=O)O[C@@H]1[C@@H](O)[C@H]2O[C@@H]3C=C(C)CC[C@]3(CO)[C@]1(C)[C@@]21CO1,34%,93% (active),-11.2%,28%,96% (active),-22.9%,33%,95% (active),5.35%,52%,98% (active),-11.7%,13%,98% (active),9.3%,33%,95% (active),91.8% (active)
CCCC(C)C/C(C)=C\C(C)(C)C1CC(=O)N(CC)C1=O (stereo not given),-3%,90% (active),20.3%,-1%,89% (active),80.7% (active),-3%,54%,72.7% (active),4%,92% (active),83.8% (active),4%,95% (active),70.9% (active),-3%,98% (active),60.9%
CC(=O)N(C)c1ccc2c(c1)Cc1ccccc1-2,2%,34%,42.6%,1%,21%,27.4%,1%,36%,42.7%,-2%,16%,14.8%,16%,86% (active),58.3%,-2%,30%,23.1%
CCCCCCCCCCCCCCCCNCCCN(C)CCCN,-1%,98% (active),88.5% (active),-19%,98% (active),93.5% (active),2%,97% (active),93.3% (active),-26%,97% (active),92% (active),-26%,97% (active),92.4% (active),-68%,97% (active),90.3% (active)
COC1=C(Br)C(=O)N/C1=C(\OC)c1ccccc1,4%,9%,11.3%,4%,1%,-8.9%,6%,15%,29.9%,6%,0%,37.9%,21%,0%,-1.65%,2%,4%,6.15%

# Source: PubChem BioAssay (NCI)
